Laboratory results reported in ChEMBL document CHEMBL1961873, “Compounds: GSK PKIS; Assays: Nanosyn kinase panel” (2012).

Tests used:
[1] = molecular target: Sphingosine kinase 1 (Homo sapiens) (UniProt Q9NYA1); settings: at 1 µM;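 also: mean SPHK1 inhibition value reported from the GSK PKIS kinase panel screen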
[2] = molecular target: T1, Sphingosine kinase 2 (Homo sapiens) (UniProt Q9NRA0); settings: at 0.1 µM
T1 sequence (whole entry): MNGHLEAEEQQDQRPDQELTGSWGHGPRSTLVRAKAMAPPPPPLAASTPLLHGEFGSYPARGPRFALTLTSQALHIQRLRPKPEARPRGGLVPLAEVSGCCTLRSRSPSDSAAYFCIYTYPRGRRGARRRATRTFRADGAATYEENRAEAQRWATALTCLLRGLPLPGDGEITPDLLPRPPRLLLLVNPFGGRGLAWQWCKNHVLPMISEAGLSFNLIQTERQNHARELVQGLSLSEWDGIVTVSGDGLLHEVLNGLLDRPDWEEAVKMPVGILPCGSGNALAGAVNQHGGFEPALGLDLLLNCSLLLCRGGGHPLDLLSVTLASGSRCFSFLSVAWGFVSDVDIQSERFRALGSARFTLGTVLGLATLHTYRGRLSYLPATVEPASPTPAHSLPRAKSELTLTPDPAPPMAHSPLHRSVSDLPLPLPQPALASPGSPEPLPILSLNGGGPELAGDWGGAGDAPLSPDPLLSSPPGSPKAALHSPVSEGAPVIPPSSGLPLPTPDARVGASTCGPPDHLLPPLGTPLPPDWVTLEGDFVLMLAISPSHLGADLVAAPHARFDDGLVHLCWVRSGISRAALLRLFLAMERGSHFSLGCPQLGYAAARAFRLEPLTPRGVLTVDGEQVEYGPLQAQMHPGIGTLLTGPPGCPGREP

[3] = molecular target: T1, Sphingosine kinase 2 (Homo sapiens); settings: at 1 µM
[4] = molecular target: Casein kinase II subunit alpha (Homo sapiens) (UniProt P68400); settings: at 0.1 µM
[5] = molecular target: Casein kinase II subunit alpha (Homo sapiens) (UniProt P68400); settings: at 1 µM
[6] = molecular target: T2, Inhibitor of nuclear factor kappa-B kinase subunit alpha (Homo sapiens) (UniProt O15111); settings: at 0.1 µM
T2 sequence (whole entry): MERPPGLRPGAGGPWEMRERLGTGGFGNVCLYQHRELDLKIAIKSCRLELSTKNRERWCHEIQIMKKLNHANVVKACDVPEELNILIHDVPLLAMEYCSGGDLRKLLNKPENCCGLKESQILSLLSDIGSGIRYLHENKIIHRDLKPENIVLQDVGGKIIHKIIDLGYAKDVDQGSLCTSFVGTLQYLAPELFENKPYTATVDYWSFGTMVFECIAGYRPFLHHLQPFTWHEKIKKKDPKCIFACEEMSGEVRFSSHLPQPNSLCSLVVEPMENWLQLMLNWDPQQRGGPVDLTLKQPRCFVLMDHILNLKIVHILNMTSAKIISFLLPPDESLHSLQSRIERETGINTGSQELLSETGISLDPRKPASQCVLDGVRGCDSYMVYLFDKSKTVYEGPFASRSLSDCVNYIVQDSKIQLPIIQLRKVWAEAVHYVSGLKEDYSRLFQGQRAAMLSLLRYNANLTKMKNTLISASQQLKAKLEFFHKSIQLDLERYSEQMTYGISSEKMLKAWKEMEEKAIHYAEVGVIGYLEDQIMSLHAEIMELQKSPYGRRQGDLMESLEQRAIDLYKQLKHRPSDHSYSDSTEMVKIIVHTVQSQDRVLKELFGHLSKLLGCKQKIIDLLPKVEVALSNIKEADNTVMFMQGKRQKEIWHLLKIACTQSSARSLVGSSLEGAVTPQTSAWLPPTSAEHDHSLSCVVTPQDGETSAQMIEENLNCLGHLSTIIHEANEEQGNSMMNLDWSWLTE

[7] = molecular target: T2, Inhibitor of nuclear factor kappa-B kinase subunit alpha (Homo sapiens); settings: at 1 µM
[8] = molecular target: T3, Inhibitor of nuclear factor kappa-B kinase subunit beta (Homo sapiens) (UniProt O14920); settings: at 0.1 µM
T3 sequence (whole entry): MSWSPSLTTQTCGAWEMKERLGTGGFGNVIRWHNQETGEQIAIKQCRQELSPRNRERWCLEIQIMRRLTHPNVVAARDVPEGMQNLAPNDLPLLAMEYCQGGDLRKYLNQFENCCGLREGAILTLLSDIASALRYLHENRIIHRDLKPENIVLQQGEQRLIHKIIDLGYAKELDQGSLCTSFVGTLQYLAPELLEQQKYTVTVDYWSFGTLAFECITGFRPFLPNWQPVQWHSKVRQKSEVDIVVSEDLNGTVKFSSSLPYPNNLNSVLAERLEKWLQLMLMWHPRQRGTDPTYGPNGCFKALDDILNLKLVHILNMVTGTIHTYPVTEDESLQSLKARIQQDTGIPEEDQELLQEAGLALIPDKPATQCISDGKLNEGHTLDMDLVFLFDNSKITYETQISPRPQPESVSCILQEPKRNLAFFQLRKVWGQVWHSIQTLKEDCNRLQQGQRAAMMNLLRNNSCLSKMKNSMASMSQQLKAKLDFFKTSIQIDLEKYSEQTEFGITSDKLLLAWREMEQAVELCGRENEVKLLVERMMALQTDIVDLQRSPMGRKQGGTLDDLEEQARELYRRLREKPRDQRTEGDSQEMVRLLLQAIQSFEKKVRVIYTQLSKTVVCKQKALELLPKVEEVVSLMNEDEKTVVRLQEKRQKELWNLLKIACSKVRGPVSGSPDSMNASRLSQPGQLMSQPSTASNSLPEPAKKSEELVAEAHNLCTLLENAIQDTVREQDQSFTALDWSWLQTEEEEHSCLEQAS

[9] = molecular target: T3, Inhibitor of nuclear factor kappa-B kinase subunit beta (Homo sapiens); settings: at 1 µM
[10] = molecular target: T4, Inhibitor of nuclear factor kappa-B kinase subunit epsilon (Homo sapiens) (UniProt Q14164); settings: at 0.1 µM;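 also: mean inhibition of IKKε reported, from the GSK PKIS dataset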
T4 sequence (whole entry): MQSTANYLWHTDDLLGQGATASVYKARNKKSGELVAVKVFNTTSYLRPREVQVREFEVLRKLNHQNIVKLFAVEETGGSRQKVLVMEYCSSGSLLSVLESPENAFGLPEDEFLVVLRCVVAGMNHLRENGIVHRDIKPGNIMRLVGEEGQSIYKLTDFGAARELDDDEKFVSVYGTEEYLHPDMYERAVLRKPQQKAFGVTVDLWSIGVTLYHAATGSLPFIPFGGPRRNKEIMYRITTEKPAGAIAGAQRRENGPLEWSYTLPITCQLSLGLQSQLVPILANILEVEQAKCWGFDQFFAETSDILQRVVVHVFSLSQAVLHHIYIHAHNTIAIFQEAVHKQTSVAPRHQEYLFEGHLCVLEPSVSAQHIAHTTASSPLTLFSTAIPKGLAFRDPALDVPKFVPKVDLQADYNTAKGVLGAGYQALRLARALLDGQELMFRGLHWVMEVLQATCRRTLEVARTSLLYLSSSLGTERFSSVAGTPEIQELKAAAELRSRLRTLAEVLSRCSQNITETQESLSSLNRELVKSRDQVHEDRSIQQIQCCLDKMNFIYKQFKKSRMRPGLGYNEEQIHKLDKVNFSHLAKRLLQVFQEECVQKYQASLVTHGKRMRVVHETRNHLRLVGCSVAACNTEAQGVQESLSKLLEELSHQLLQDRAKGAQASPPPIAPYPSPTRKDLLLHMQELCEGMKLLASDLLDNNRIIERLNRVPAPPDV

Chain of Casein kinase II subunit alpha (Homo sapiens) (P68400 whole entry, looked up): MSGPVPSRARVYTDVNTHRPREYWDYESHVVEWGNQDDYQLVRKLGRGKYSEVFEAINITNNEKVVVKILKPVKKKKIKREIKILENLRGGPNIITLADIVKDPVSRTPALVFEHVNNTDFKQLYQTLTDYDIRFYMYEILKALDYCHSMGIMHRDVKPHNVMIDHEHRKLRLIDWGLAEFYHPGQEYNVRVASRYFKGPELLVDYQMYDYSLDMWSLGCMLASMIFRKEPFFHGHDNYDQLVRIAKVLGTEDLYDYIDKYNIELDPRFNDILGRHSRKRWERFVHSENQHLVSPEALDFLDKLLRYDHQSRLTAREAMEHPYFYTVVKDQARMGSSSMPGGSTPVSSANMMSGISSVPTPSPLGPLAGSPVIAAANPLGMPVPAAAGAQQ
Chain of Sphingosine kinase 1 (Homo sapiens) (Q9NYA1 whole entry): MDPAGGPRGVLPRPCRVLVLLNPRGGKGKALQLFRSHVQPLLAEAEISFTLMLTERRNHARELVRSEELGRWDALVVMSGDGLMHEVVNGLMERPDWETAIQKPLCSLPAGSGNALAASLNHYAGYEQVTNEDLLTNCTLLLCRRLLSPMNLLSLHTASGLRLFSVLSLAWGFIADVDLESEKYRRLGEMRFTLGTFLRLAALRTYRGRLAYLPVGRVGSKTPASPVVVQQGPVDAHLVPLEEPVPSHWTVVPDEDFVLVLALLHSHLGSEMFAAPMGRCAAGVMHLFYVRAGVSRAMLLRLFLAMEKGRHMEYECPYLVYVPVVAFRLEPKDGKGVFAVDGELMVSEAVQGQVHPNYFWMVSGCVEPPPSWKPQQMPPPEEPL

`FC(F)(F)CNc1nccc(-c2cnn3ncccc23)n1` was tested, and the inhibition [1] was -0.16%, the inhibition [2] was -1.21% and the inhibition [3] was -4.21%. The inhibition [4] was 9.47%, the inhibition [5] was 3.8% and the inhibition [6] was 1.92%. For the same compound, the inhibition [7] was 9.86%, the inhibition [8] was 4.92% and the inhibition [9] was 5.42%. The inhibition [10] was 6.69%.
